According to PubChem BioAssay (NCI):
About 83,000 compounds went through this panel and 20% of them were active in at least one assay; those are over-represented in the sample as a whole.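 Activity criterion: percent growth below 10, measured after cells in 96-well plates were exposed to a single compound concentration for 48 hours.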 Activity calls are given as the source filed them.

System: HL-60(TB) leukemia
Experiment: NCI-60 one-dose screen, 48 h (100 = growth as untreated, 0 = no growth, -100 = all killed)
Settings: 10 µM unless noted

SMILES | growth
NS(=O)(=O)c1ccc(-n2nc(C(=O)N/N=C\c3ccc(F)cc3)cc2-c2ccc(Br)cc2)cc1 | 71% (inactive)
CC(C)N=C1CCCC1C(=S)SSC(=S)C1CCCC1=NC(C)C (stereo not given) | 75.8% (inactive)
CN(C)CCCNC(=O)c1cncnc1Nc1ccc2c(ccn2Cc2cccc(F)c2)c1 | 93.3% (inactive)
Oc1ccc(Cl)cc1Cc1cc(Cl)cc(Cl)c1O | -11.1% (active)
CC(=O)N1Cc2ccccc2C(C)Cc2cc(Cl)ccc21 (stereo not given) | 111% (inactive)
Cn1c2c(cc(S(=O)(=O)c3ccccc3)c1=O)CCc1c-2cnn1-c1cccc(Cl)c1 | 107% (inactive)
CN(C)c1ccc2oc(=O)c3ccccc3c2c1 | 143% (inactive)
O=c1oc2ccccc2cc1-c1csc(N=Nc2c(O)[nH]c3ccc(Br)cc23)n1 | 106% (inactive)
COc1ccc2nc3cc(Cl)ccc3c(N3CCN(c4ccnc(Nc5ccc(F)cc5)n4)CC3)c2c1 | 52.5% (inactive)
O=[N+]([O-])c1ccccc1Sc1ccccc1[N+](=O)[O-] | 111% (inactive)
COc1cccc(C(=O)Cn2cc(/C=C(\C#N)S(=O)(=O)c3ccccc3)c3ccccc32)c1 | 102% (inactive)
O=C(N/N=C/c1ccc(Cl)cc1)c1ccc(NC(=O)c2ccccn2)cc1 | 103% (inactive)
CCCCn1c(=O)c2c(nc(NCCc3ccc(O)c(O)c3)n2CCC)n(CCCC)c1=O | 60.3% (inactive)
CCN(Cc1ccccc1)c1ccc(C=O)cc1 | 85.2% (inactive)
C[N+](C)(C/C=C/c1ccccc1)Cc1ccccc1 | 92.6% (inactive)
C=C1C(=O)O[C@H]2[C@H]1CC/C(COC(=O)/C=C\C(=O)NCc1ccc(Cn3c(=O)sn(CCCCl)c3=O)cc1)=C\CC[C@@]1(C)O[C@@H]21 | 10.8% (inactive)
COc1ccc(-c2nc(SCC(C)C)nc(Nc3ccc(C(=O)O)cc3)c2C#N)cc1 | 99.7% (inactive)
COc1ccc(/C=C/c2cccc[n+]2C)cc1 | 105% (inactive)
Cn1c2ccccc2c2c3c(c4c5ccccc5n(C)c4c21)C(=O)OC3 | 98.5% (inactive)
O=C1Nc2ccccc2C2c3cccn3-c3ccccc3N12 (stereo not given) | 86.1% (inactive)

SMILES | growth
Cc1ccc(C2SCC(=O)N2Cc2ccccc2)cc1 (stereo not given) | 96.1% (inactive)
Cn1cc(-c2noc(-c3cn(C)c4ncccc34)n2)c2cc(Cl)ccc21 | 80.2% (inactive)
COc1cc(/C=C/C(=O)/C=C/c2ccc(-n3ccnc3C)cc2)ccc1O | 49.5% (inactive)
CC(C)[C@@H]1NC(=O)[C@]2(C)CSC(=N2)c2ccnc(c2)CNC(=O)C[C@@H](/C=C/CCS)OC1=O | 9.07% (active)
N=C(N)c1ccc(-c2ccc(-c3ccc(-c4cccs4)s3)s2)cc1F | 99.7% (inactive)
CCCCn1c(Cc2ccc(Cl)cc2)nc2cc(OC)c(OC)cc2c1=O | 53.7% (inactive)
Brc1cnc2ccccc2c1 | 89.1% (inactive)
C#Cc1cccc(NC(=O)C2CCCCN2C(=O)CCl)c1 (stereo not given) | -31.6% [8.25 µM] (active)
COc1cc(-c2nn(-c3ccc(NC(=O)c4cc(Cl)cc(Cl)c4)cc3)cc2-c2ccncc2)ccc1Cl | 41% (inactive)
NS(=O)(=O)Oc1ccc2c(ccn2C(=O)C23CC4CC(CC(C4)C2)C3)c1 | 97.6% (inactive)
NS(=O)(=O)c1ccc(N2N=C(c3ccccc3)CCC2=O)cc1 | 64.2% (inactive)
Cn1cccc1-c1nc2c3c(ccc2[nH]1)C(=O)c1ccccc1C3=O | 82.3% (inactive)
Oc1cccc2c1NCCC2 | 7.84% (active)
O=C(/C=C/c1ccccn1)c1ccccc1O | 13.1% (inactive)
CCN(CC)CCSCCN(CC)CC | 100% (inactive)
CSc1[nH]c2ncnc(N)c2c1C#N | 112% (inactive)
COC(=O)/C(CCC=C(C)C)=C1\[C@@H](OC(C)=O)C[C@@]2(C)[C@H]1CC(=O)[C@H]1[C@@]3(C)CC[C@H](NCc4ccccc4)[C@@H](C)[C@@H]3CC[C@@]12C | 84.7% (inactive)
CCCCCC1CCCCN1C(=O)OCCCC (stereo not given) | 102% (inactive)
O=C(NNc1cnccn1)c1nc2cc(F)ccc2n2cccc12 | 2.46% (active)
Cc1cc2c(C)c3cc(C)c(N)cc3nc2cc1N | 19% (inactive)
